Data as given in the supplement of paper PMC6555819.

Legend:
Assay in all cases: PBM binding z-score (relative to random genomic background probes); higher = stronger binding; sequences stand for … in GC…GCGATTGACAGCGTAGAATGAAGG
[1] = system: FXR:RXRa (NR concentration 270 nM, RXRa partner concentration 90 nM)
How it was run: (§1)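 Regression normalization was applied to scanned fluorescence from custom Agilent 4×180K protein-binding microarrays. Before scanning, arrays were incubated 1 h with ligand-free nuclear receptor dimers, and binding was detected with antibodies against each partner (one per run). Binding z-scores use the random background probes as reference.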

[2] = system: LXRa:RXRa (NR concentration 270 nM, RXRa partner concentration 90 nM)
How it was run: as §1

[3] = system: LXRa homodimer (NR concentration 270 nM)
How it was run: as §1

[4] = system: LXRb:RXRa (NR concentration 270 nM, RXRa partner concentration 90 nM)
How it was run: as §1

[5] = system: LXRb homodimer (NR concentration 270 nM)
How it was run: as §1

[6] = system: PPARa:RXRa (NR concentration 270 nM, RXRa partner concentration 90 nM)
How it was run: as §1

[7] = system: PPARg:RXRa (NR concentration 180 nM, RXRa partner concentration 90 nM)
How it was run: as §1

[8] = system: PPARg:RXRa 270nM:90nM, anti-RXR (NR concentration 270 nM, RXRa partner concentration 90 nM)
How it was run: as §1

[9] = system: PPARg:RXRa 30nM:10nM, anti-RXR (NR concentration 30 nM, RXRa partner concentration 10 nM)
How it was run: as §1

[10] = system: PPARg:RXRa 90nM:30nM, anti-RXR (NR concentration 90 nM, RXRa partner concentration 30 nM)
How it was run: as §1

Sequence | PBM binding z-score [1] | PBM binding z-score [2] | PBM binding z-score [3] | PBM binding z-score [4] | PBM binding z-score [5] | PBM binding z-score [6] | PBM binding z-score [7] | PBM binding z-score [8] | PBM binding z-score [9] | PBM binding z-score [10]
CAAACTAGGTCACCGGAAGGTAAAAGTCCGCATG | 4.56 | 3.72 | 0.573 | 2.66 | 0.507 | 5.39 | 9.08 | 7.23 | 5.39 | 7.11
TCCTATAGGTAAAGGTGAAAGTCGAACGATATGA | 1.05 | 1.25 | -0.0559 | 1.25 | -0.199 | 3.07 | 2.77 | 3.93 | 3.81 | 3.96
GCAGACAGGTGAAACGCAGGTAACACAGGGTGGC | -0.0327 | -0.0189 | -0.439 | -0.317 | -1.1 | 0.885 | 0.859 | 0.128 | -0.52 | -0.381
TCGTATAGGTAAAAGGTGAAAGTCGGTGTGGTAA | 1.99 | 2.05 | 0.453 | 2.23 | 0.0721 | 4.51 | 6.49 | 7.01 | 6.31 | 7.11
ACTAGCAAGCCAAGGGTCACTCAAGATTAGTCCG | 2.21 | 2.75 | 0.27 | 2.66 | -0.201 | 3.53 | 3.39 | 4.44 | 2.1 | 4.11
ATCGACAGGTCGAAGGTGAGTATACCCACCCGAA | 0.612 | 0.709 | -0.323 | 0.59 | -0.341 | 2.27 | 2.57 | 2.71 | 1.04 | 2.75
TCATATAGGTAATACAGCTGAAAGTCGGCATCTA | 0.752 | 0.674 | -0.0282 | 0.475 | 0.431 | 1.14 | 0.839 | 2.26 | 3.95 | 3.15
TCAGACAGTTGAAGGTAACTCAGGTACGCAGTCG | 0.761 | 1.54 | 0.0812 | 0.579 | -0.363 | 1 | 0.579 | 2.27 | 3.99 | 3.4
GCTCGGAGGACAAGGTCAGAGCTTTGTCCGTAGA | 1.71 | 2.02 | -0.543 | 1.29 | -0.667 | 2.5 | 0.957 | 1.67 | -0.521 | 0.794
TCTAGTTGGTCGAAGGTCACACACTCGAAATGCG | 2.91 | 3.2 | 1.24 | 3.38 | 0.802 | 4.57 | 7.43 | 7.58 | 6.89 | 7.98
CCGCGGAGGACAGAAGGTCAGAGCTGTCCGCTTT | 1.22 | 1.49 | -0.1 | 0.955 | -1.05 | 1.77 | -0.261 | 0.596 | -0.857 | 0.289
ATCTCTAGGTCACAAGTTCAGTGAAAGAGAGGAC | 3.91 | 4.68 | 3.14 | 3.08 | 2.24 | 4.35 | 6.67 | 5.95 | 3.16 | 5.39
ACTTACGGGTCAACGAGGTTATTGCACGCGTATA | 6.87 | 5.03 | 1.72 | 4.44 | 0.685 | 5.64 | 5.89 | 5.22 | 1.88 | 3.88
TCTATTAGTTGATTAGGGCAAGCGAAACAGCGGA | 0.582 | 0.347 | 0.126 | 0.37 | 0.284 | 0.756 | -0.0527 | 2.03 | 3.67 | 2.81
ACAGACGGGTGATGAAGGTAACTCAGGCTATCAT | -0.328 | -0.456 | -0.165 | -0.422 | -0.384 | -0.198 | 0.613 | -0.161 | 0.108 | -0.458
GGAACGAAGGCATTCGAGTTGATAGCATGGCGAT | -0.551 | -0.66 | -0.692 | -1.09 | -1.23 | -1.8 | 0.416 | -0.825 | -0.794 | -0.901
CCTACTGGGCCAAAAAGCTCATTGATGCCGATAA | -0.506 | -0.69 | -0.717 | -0.724 | -1.22 | -0.251 | 0.473 | 1.24 | -0.429 | 0.564
CCTTACGGGTCACTGACAGGGTATAGCATTTGGA | 4.47 | 3.35 | 0.0232 | 2.72 | -0.363 | 4.64 | 3.98 | 4.07 | 1.2 | 2.69
CAAACTAGGTCGAAGGTCAAAGTCGAGCCAACCA | 5.22 | 4.73 | 2.22 | 4.63 | 0.602 | 6.98 | 12.4 | 10.2 | 10.9 | 12.7
GCTAGTTGGTCAGTAAAAGGACACACACCGGTCG | -0.0634 | -0.0918 | 0.213 | -0.44 | -0.0401 | -0.104 | 0.654 | 0.282 | -0.0614 | -0.0124
CCTACTGGGCCAAAAAGATCATTGATGCCGATAA | -0.2 | -0.313 | -0.155 | -0.481 | -0.601 | 0.11 | 0.525 | 0.504 | -0.0196 | 0.372
TCATATGGGTAAAAGGTGAAAGTCGGTGTGGTAA | 1.33 | 1.38 | -0.164 | 1.62 | -0.571 | 4.91 | 8.23 | 7.44 | 7.67 | 8.21
ATCTCTAGGTAAAAGTACAGTGAATCCCGAGGAT | 0.212 | 0.0141 | 0.0637 | -0.267 | 0.728 | 0.877 | 1.98 | 3.02 | 1.49 | 3.07
CCTTACGGGTCATGAGGTTATAGCACGACGAGCG | 7.04 | 4.93 | 0.379 | 3.84 | 0.286 | 5.85 | 5.69 | 5.69 | 2.37 | 4.58
